Targets with a hit are over-represented here; the source holds about 8,800 in all. About 0.5% of all pairs of compound and target were hits.
Compound: CCCS(=O)(=O)Nc1ccc(F)c(C(=O)c2c[nH]c3ncc(-c4ccc(Cl)cc4)cc23)c1F [vemurafenib]
Assay: log2 fold change, soluble protein after heating vs DMSO (PISA); higher = thermal stabilisation; K562 lysate, 10 uM; active = over 0.2 and 3.5 SD of the protein, either way, in both replicates (recomputed)
Procedure, shortened: (§1)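 To prepare the extract, K562 pellets were dounce-homogenised in PBS pH 7.4 with 1 mM MgCl2, giving crude material at 1 mg/mL protein. This was treated with 10 μM compound for 30 min, then heated in aliquots for 3 min over 48°C-58°C before pooling and addition of NP-40 to 0.5% at 4°C. Centrifugation at 21,000xg for 90 min left soluble protein in the supernatant, which TMTpro 16plex LC-MS/MS quantified with equalised channel sums. Results are log-two fold changes in thermal stability compared with solvent controls, from duplicates.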

Chain of UniProt Q9Y2I7 (Q9Y2I7 whole entry, looked up): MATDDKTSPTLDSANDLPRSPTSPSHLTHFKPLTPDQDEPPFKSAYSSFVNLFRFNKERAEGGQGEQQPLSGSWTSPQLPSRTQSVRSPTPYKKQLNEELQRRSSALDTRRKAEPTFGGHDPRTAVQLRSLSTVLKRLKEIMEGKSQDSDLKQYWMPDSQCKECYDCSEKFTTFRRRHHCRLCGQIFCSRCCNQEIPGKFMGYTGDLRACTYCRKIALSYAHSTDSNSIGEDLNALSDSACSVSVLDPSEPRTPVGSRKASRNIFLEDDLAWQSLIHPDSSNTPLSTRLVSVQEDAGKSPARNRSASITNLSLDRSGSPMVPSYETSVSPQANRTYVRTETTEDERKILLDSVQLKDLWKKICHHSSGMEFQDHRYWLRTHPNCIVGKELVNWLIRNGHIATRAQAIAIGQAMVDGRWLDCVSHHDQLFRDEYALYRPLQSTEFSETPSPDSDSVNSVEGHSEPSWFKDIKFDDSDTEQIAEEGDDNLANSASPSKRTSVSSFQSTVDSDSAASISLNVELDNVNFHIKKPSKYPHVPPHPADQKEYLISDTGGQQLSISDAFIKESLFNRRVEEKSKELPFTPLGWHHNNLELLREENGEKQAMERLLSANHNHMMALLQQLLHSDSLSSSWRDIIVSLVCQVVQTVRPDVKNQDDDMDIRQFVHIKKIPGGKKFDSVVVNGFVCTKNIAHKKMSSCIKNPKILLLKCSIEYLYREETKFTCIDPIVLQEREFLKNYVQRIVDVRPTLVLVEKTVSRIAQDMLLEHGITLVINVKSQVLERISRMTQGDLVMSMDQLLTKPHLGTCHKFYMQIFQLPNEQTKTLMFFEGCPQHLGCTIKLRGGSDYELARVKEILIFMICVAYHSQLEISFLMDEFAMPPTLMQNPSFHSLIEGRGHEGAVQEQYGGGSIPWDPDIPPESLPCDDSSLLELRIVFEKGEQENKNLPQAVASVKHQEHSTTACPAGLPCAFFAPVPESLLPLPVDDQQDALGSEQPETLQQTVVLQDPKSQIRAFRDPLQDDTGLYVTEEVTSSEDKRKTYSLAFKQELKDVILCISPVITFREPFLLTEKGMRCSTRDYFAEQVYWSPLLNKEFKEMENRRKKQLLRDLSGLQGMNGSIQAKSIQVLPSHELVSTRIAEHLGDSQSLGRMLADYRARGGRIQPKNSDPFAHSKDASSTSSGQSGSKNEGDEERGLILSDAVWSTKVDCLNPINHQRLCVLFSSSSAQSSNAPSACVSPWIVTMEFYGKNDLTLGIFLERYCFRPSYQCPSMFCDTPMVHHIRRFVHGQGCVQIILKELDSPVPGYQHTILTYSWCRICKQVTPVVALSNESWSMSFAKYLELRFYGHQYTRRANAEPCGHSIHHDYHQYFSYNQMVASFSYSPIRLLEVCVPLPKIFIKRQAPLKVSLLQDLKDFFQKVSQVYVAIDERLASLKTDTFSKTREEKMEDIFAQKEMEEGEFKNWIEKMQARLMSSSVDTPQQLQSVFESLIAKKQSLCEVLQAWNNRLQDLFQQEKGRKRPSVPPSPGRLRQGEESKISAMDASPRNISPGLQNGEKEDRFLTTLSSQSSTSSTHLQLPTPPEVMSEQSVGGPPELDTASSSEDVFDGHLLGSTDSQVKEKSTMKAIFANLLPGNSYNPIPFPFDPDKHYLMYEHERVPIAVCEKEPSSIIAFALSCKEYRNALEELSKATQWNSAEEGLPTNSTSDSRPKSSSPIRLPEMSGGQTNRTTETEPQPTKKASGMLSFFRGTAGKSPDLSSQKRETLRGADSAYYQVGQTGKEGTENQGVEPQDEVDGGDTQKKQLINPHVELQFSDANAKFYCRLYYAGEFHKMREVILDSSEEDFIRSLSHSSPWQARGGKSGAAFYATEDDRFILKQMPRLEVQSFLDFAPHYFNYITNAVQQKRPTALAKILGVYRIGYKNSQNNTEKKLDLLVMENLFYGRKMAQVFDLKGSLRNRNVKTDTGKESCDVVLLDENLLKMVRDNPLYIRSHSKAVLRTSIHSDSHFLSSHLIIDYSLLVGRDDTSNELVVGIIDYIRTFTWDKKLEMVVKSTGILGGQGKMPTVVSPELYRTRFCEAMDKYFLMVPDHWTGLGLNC
Chain of UniProt Q16877 (Q16877 whole entry, looked up): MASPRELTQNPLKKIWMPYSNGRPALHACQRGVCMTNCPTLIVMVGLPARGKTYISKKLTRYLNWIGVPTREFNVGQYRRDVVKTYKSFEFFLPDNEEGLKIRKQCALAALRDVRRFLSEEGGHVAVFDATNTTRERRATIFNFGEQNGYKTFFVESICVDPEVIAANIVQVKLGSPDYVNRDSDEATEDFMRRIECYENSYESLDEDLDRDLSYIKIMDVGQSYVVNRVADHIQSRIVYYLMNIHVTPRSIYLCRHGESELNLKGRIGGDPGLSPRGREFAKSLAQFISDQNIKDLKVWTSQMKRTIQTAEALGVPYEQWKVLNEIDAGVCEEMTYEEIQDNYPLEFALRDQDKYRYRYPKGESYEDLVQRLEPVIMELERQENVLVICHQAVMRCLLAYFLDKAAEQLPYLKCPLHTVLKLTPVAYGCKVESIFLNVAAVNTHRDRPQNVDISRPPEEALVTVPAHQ
Chain of UniProt P31323 (P31323 whole entry, looked up): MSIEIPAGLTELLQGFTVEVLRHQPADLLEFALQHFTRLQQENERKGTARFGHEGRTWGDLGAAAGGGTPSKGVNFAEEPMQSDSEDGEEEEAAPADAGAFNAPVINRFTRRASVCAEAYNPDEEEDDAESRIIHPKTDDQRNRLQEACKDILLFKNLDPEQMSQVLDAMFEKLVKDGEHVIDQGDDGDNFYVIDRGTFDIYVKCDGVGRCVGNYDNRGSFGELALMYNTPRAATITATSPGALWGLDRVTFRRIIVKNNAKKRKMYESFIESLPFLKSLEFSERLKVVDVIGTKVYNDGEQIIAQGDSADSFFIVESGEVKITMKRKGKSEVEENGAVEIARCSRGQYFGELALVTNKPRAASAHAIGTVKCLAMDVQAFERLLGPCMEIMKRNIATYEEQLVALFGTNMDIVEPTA
Chain of UniProt Q9Y570 (Q9Y570 whole entry, looked up): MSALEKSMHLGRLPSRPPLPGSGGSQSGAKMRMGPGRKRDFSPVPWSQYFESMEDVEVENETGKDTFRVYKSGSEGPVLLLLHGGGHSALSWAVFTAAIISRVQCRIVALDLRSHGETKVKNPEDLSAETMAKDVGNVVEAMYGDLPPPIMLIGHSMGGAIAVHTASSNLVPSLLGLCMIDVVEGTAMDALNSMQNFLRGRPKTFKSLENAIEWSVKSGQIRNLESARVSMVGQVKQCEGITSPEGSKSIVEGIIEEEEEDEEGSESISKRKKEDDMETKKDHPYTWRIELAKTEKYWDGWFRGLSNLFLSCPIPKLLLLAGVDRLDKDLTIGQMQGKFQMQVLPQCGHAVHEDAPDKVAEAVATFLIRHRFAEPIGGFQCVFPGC
Chain of UniProt P46020 (P46020 whole entry, looked up): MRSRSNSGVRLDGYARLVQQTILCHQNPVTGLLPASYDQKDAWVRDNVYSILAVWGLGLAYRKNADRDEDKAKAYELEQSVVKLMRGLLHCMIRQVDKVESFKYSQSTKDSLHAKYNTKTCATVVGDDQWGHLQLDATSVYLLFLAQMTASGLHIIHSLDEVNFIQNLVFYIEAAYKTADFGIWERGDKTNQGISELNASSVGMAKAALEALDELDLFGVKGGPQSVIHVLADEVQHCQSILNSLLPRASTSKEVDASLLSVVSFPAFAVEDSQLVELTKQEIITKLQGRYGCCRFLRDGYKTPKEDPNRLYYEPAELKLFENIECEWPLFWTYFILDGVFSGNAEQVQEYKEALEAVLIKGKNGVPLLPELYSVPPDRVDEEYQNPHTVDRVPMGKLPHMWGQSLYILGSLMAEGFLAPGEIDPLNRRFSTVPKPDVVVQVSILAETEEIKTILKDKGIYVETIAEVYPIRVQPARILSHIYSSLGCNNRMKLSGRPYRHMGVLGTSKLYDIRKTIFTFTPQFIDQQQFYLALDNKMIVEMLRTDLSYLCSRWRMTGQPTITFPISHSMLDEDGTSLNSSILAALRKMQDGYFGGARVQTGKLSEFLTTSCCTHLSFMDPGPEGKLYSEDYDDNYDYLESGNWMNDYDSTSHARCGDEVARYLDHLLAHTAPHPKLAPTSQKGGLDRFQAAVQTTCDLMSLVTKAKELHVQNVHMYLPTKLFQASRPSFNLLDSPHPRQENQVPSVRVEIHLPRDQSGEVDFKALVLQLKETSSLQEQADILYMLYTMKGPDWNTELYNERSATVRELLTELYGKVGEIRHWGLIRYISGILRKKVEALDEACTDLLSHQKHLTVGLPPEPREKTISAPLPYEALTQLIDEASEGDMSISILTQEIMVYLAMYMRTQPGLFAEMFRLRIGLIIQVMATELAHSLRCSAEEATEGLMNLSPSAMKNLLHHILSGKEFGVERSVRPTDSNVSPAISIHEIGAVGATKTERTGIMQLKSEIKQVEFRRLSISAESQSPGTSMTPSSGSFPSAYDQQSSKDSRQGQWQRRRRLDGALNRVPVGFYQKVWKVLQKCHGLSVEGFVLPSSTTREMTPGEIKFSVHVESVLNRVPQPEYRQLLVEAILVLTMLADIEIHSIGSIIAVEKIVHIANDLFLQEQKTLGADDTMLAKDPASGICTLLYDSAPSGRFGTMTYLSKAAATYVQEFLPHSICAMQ
Chain of UniProt Q8TAE6 (Q8TAE6 whole entry, looked up): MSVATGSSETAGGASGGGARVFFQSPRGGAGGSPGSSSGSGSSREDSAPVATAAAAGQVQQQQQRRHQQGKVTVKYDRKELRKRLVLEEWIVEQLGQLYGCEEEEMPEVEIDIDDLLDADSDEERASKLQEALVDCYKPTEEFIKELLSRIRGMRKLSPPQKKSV
Chain of UniProt Q9UBV8 (Q9UBV8 whole entry, looked up): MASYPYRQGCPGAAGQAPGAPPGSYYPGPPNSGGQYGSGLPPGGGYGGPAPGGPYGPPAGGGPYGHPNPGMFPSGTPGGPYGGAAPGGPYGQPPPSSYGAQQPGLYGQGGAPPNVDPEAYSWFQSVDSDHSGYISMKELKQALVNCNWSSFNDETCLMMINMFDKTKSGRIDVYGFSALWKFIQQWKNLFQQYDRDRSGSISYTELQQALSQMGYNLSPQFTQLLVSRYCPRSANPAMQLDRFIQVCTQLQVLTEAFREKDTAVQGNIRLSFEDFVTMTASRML

log2 fold change, inactive:
PCIF1 (UniProt Q9H4Z3) 0.03
PEF1 (UniProt Q9UBV8) -0.025
PMPCA (UniProt Q10713) 0.047
PPP4R2 (UniProt Q9NY27) -0.033
PLXNB2 (UniProt O15031) 0.011
PIK3R1 (UniProt P27986) 0.011
PTGR2 (UniProt Q8N8N7) -0.029
PFKFB4 (UniProt Q16877) 0.021
PFAS (UniProt O15067) 0.029
PRKAR2B (UniProt P31323) 0.01
PGRMC1 (UniProt O00264) -0.009
PPP3CA isoform 2 (UniProt Q08209) -0.008
PUM1 isoform 3 (UniProt Q14671) -0.07
PPP1R14C (UniProt Q8TAE6) -0.183
PRKCB isoform 2 (UniProt P05771) 0.045
PIP4K2A (UniProt P48426) 0
POLR2B (UniProt P30876) 0.021
PPP2R3C (UniProt Q969Q6) -0.081
PFKFB3 isoform 4 (UniProt Q16875) -0.022
PCF11 (UniProt O94913) 0.042
PRPF38A (UniProt Q8NAV1) -0.021
POMP (UniProt Q9Y244) -0.022
PRKD2 isoform 3 (UniProt Q9BZL6) 0.041
PPIE (UniProt Q9UNP9) 0.026
POLR2F (UniProt P61218) 0.077
PWP1 (UniProt Q13610) -0.09
PLEKHA5 isoform 6 (UniProt Q9HAU0) 0.003
PHKB isoform 3 (UniProt Q93100) -0.043
PRKCSH (UniProt P14314) 0.01
PIK3R2 (UniProt O00459) -0.032
PITRM1 isoform 2 (UniProt Q5JRX3) -0.026
PIKFYVE (UniProt Q9Y2I7) -0.022
PPIL3 (UniProt Q9H2H8) 0.048
PTPN1 (UniProt P18031) 0.04
PPME1 isoform 4 (UniProt Q9Y570) 0.005
PPM1H (UniProt Q9ULR3) 0.066
PRPF6 (UniProt O94906) -0.019
PRRC2A (UniProt P48634) -0.006
PHKA1 (UniProt P46020) -0.021

Compound: CCCS(=O)(=O)Nc1ccc(F)c(C(=O)c2c[nH]c3ncc(Cl)cc23)c1F
Assay: as above
Procedure, shortened: as §1

log2 fold change, inactive:
PCIF1 (UniProt Q9H4Z3) -0.012
PEF1 (UniProt Q9UBV8) 0.015
PMPCA (UniProt Q10713) 0.037
PPP4R2 (UniProt Q9NY27) 0.026
PLXNB2 (UniProt O15031) -0.007
PIK3R1 (UniProt P27986) -0.01
PTGR2 (UniProt Q8N8N7) 0.04
PFKFB4 (UniProt Q16877) 0.005
PFAS (UniProt O15067) 0.023
PRKAR2B (UniProt P31323) 0
PGRMC1 (UniProt O00264) -0.043
PPP3CA isoform 2 (UniProt Q08209) -0.037
PUM1 isoform 3 (UniProt Q14671) 0.013
PPP1R14C (UniProt Q8TAE6) 0.008
PRKCB isoform 2 (UniProt P05771) -0.024
PIP4K2A (UniProt P48426) -0.009
POLR2B (UniProt P30876) -0.004
PPP2R3C (UniProt Q969Q6) -0.094
PFKFB3 isoform 4 (UniProt Q16875) 0.134
PCF11 (UniProt O94913) 0.012
PRPF38A (UniProt Q8NAV1) -0.011
POMP (UniProt Q9Y244) 0.001
PRKD2 isoform 3 (UniProt Q9BZL6) -0.048
PPIE (UniProt Q9UNP9) -0.043
POLR2F (UniProt P61218) -0.018
PWP1 (UniProt Q13610) 0.019
PLEKHA5 isoform 6 (UniProt Q9HAU0) -0.003
PHKB isoform 3 (UniProt Q93100) -0.007
PRKCSH (UniProt P14314) -0.009
PIK3R2 (UniProt O00459) 0
PITRM1 isoform 2 (UniProt Q5JRX3) 0.001
PIKFYVE (UniProt Q9Y2I7) 0.042
PPIL3 (UniProt Q9H2H8) -0.017
PTPN1 (UniProt P18031) -0.005
PPME1 isoform 4 (UniProt Q9Y570) 0.003
PPM1H (UniProt Q9ULR3) -0.001
PRPF6 (UniProt O94906) 0.004
PRRC2A (UniProt P48634) 0.008
PHKA1 (UniProt P46020) 0.009
